Compound activity as filed in PubChem BioAssay.
Cruzain Triton: inhibitors of Trypanosoma cruzi cruzain with detergent. P25779. purified cruzain, Z-FR-AMC fluorescence, 0.01% Triton. Potency, µM, inactives show max response, negative = inhibition, most hits filed as inhibitors. 200,000 tested, 0.43% active. AID 1478;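 also: plate controls were neutral wells for no effect and buffer without enzyme for full effect; nearly all actives have a fitted effect of over 40% in size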
Target sequence (P25779 123-467 limits assumed): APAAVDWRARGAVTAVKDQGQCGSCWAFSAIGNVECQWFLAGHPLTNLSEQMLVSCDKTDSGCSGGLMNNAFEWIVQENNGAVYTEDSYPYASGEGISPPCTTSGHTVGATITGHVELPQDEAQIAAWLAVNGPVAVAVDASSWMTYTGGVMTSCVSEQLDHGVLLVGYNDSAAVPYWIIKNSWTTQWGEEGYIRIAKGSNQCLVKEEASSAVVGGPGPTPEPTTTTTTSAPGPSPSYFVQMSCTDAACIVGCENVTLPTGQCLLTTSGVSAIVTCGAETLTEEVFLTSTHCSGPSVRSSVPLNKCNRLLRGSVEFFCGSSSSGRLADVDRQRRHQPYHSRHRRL
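In this qHTS format, compounds are incubated with 1.5 nM cruzain for 15 min at room temperature before 2 uM Z-FR-AMC is added. Release of AMC is followed at 360/450 nm, and progress is taken as the 60 s fluorescence difference.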
Cruzain noTriton: inhibitors of Trypanosoma cruzi cruzain without detergent; P25779; purified cruzain, Z-FR-AMC fluorescence, no detergent; Potency, µM, inactives show max response, negative = inhibition, actives largely listed as inhibitors; 200,000 tested, 2.3% active; AID 1476;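 also: plate controls were enzyme without inhibitor for no effect and buffer without enzyme for full effect; nearly all actives have a fitted effect of over 40% in size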
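Detergent-free condition (0.00005% Triton X-100) in acetate buffer pH 5.5 with DTT. 1.5 nM enzyme and compound were pre-mixed 15 min, then 2 uM Z-FR-AMC substrate added; reaction progress from fluorescence change between first and third reads (60 s).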
The depositor's hits bear a star; ? = inconclusive. An excerpt weighted towards active compounds, which were near 2.4% of everything screened. Calls follow the shape of the dose curve; as a rule, active = well fitted curve in the direction sought with a large enough effect; inconclusive = small, poorly fitted or top-dose-only effect, or another doubt; inactive = no such curve, though single readings can be large; an effect the other way counts as inactive or inconclusive. Potency is read from the fitted curve at half-maximal effect.

SMILES	Cruzain Triton	Cruzain noTriton
CCCCNC(=O)C1=C(N)C(C(=O)Nc2ccc(C)c(S(=O)(=O)N3CCCCC3)c2)SC1=Nc1ccc(C)cc1C (stereo not given)	7%	7.9µM*
Cc1ccccc1-n1nc(C(=O)c2cccs2)cc(-c2nc3ccccc3[nH]2)c1=N	-6%	25µM*
CS(=O)(=O)c1ccc([C@H](O)[C@H](CF)NC(=O)C(Cl)Cl)cc1	-1%	-2%
CCOC(=O)c1c(NC(=O)C2c3ccccc3Oc3ccccc32)sc(C)c1C	-4%	?
COc1ccccc1NC(=O)C1CCN(S(=O)(=O)c2cn(C)cn2)CC1	0%	2%
COc1ccc(NC(=O)Cn2cc(C(=O)c3ccccc3OC)c(=O)c3ccc(C)nc32)cc1OC	-3%	27%
O=C(CSc1ncnc2scc(-c3ccc(F)cc3)c12)c1ccc2c(c1)OCCO2	-6%	?
O=C(Cn1c(=O)sc2ccccc21)Nc1ccc(S(=O)(=O)N2CCCCC2)cc1	-5%	32µM*
O=C(CSc1nnnn1-c1ccc(Cl)cc1)NC(=O)Nc1ccc2c(c1)OCCO2	-2%	25µM*
COc1ccc(NC(=O)C2=C(C)Nc3nc(SCc4ccccc4C)nn3C2c2ccc(Br)cc2)cc1 (stereo not given)	-1%	-10%
Cc1cccc(C(=O)Nc2ccc(-c3nc4cc(C(C)C)ccc4o3)cc2)c1	-2%	-13%
O=S(=O)(NCCc1csc2nc(-c3ccccc3)nn12)c1cc(F)ccc1F	-7%	-13%
O=S(=O)(O)c1cc(N=Nc2cccc3ccccc23)c(O)c2ncccc12	3.5µM*	-5%
COc1ccc(-c2nc(-c3ccccc3)c(-c3cc([N+](=O)[O-])ccc3C)[nH]2)cc1O	-4%	7%
O=C(Nc1nc2c(s1)CCCC2)c1ccc(S(=O)(=O)N2CCCc3ccccc32)cc1	-2%	?
O=C(COc1ccc2ccccc2c1Br)NC(=S)Nc1cccc(CO)c1	-7%	32µM*
CC(=O)Nc1ccc2c(c1)nc(CCNC(=O)c1ccccc1)n2C	-4%	-13%
CN(C)C(=O)COc1ccc2cc(-c3ccccc3)c(=O)oc2c1	28µM*	?
CCS(=O)(=O)c1ncc(Cl)c(C(=O)N2CCN(c3ccc(OC)cc3)CC2)n1	-4%	6%
O=C(Cn1cnc2ccccc2c1=O)Nc1ccc2c(c1)CCC2	-2%	3%
Cc1ccc(-c2nc3cc(C(C)C)ccc3o2)cc1NC(=O)c1cc2ccccc2o1	-1%	?
COC(=O)c1ccc(-c2ncc(-c3cccc4ccccc34)o2)cc1	20µM*	?
N#Cc1c(NC(=O)CCN2C(=O)c3ccccc3C2=O)oc(-c2ccccc2)c1-c1ccccc1	-3%	?
CC1(C)[C@@H]2CC[C@]1(C)[C@@H](OC(=O)/C=C\c1ccccc1)C2	1%	-11%
Nc1cc(C(=O)OCC(=O)NCc2ccc(F)cc2)ccc1Cl	4%	0%
SMILES	Cruzain Triton	Cruzain noTriton
CCOC(=O)c1ccccc1NC(=O)Cn1c(=O)n(-c2ccc(CC)cc2)c(=O)c2c(C)c(C(=O)N(C)C)sc21	2%	7%
CCCCc1cc(=O)oc2c(CN3CCCC3)c(O)c(Cl)cc12	28µM*	?
CC(C)C(NC(=O)c1ccccc1Cl)C(=O)OCc1nc2scc(-c3ccccc3Cl)c2c(=O)[nH]1 (stereo not given)	-12%	25µM*
COCC1=C2c3ccccc3[C@@H]3CNC(=O)C3(C(=O)OC)C[C@@H]2n2c(=O)n(-c3ccccc3)c(=O)n2C1 (stereo not given in full)	-1%	-1%
O=c1c2ccccc2nc2n1CCCCC2	-1%	-4%
CCCOc1ccc(C(=O)NNC(=S)NC(=O)c2cc(-c3ccc(Cl)cc3)nc3ccccc23)cc1	3%	?
O=S(=O)(c1ccc(Cl)c(Cl)c1)N1CCc2nc3ccccc3n2CC1	-6%	10µM*
CC(=O)c1ccc(NC(=O)C2CCC(CNS(=O)(=O)c3cccc4nsnc34)CC2)cc1 (stereo not given)	-2%	-4%
Cc1ccccc1NC(=O)C(=O)NCC1(c2ccccc2)CCCC1	-1%	0%
Cc1ccc2[nH]c3c(NCc4ccco4)ncnc3c2c1	-27%	-23%
Cc1cccc(NC(=O)COC(=O)CNC(=O)C2CCCCC2)c1	7.1µM*	7.9µM*
COc1ccc(C(c2c(C)[nH]n(C(N)=S)c2=O)C(C#N)C#N)cc1 (stereo not given)	2%	-17%
CCc1nn2c(=O)cc(COC(=O)c3ccccc3NC(=O)COc3ccc(F)cc3)nc2s1	1%	15%
Cc1cccc(C)c1OCc1nnc(SCC(=O)Nc2ccccc2F)o1	-5%	-9%
CN(C)c1ccc(CN(Cc2ccco2)C(=O)COc2ccc(F)cc2)cc1	-6%	?
Cc1cc(C)cc(NC(=O)N2CCC(N3CCCCC3)CC2)c1	-1%	15%
CN(Cc1ccccc1)Cc1c(O)ccc2c(=O)c(-c3ccccc3)c(C(F)(F)F)oc12	-3%	-3%
CC(=C/C=C/C(C)=C/C=C/C=C(C)/C=C/C=C(C)/C=C/C(=O)O)/C=C/C(=O)O	-1%	?
CCOC(=O)c1cc(-c2ccccc2)n(-c2cccc(C(=O)Nc3cccc(F)c3)c2)c1C	-1%	10µM*
O=C(Nc1ccccc1)c1cccc(S(=O)(=O)Nc2cccc(F)c2)c1	-8%	-13%
CC1Cc2ccccc2N1Cc1nc2cc(Cl)ccc2c(=O)[nH]1 (stereo not given)	4%	25µM*
Cc1cc(Br)c(OCc2ccc(C(=O)N/N=C3\CC4CC=CC34)cc2)c(Br)c1 (stereo not given)	-6%	20µM*
CCOc1ccc(CN2C(=O)c3ccccc3Sc3ccc(C(=O)NCCc4ccccc4)cc32)cc1	-6%	?
CC1=C(C(=O)Nc2ccccc2C)C(c2cccs2)n2nc(SCc3ccccc3)nc2N1 (stereo not given)	-1%	25µM*
CCCn1c2ccccc2c2nnc(SC(CC)C(=O)Nc3cc(C)on3)nc21 (stereo not given)	-14%	-21%
SMILES	Cruzain Triton	Cruzain noTriton
CCOC(=O)c1c(NC(=O)CSc2c[nH]c3ccccc23)sc2c1CCC2	-5%	32µM*
CCc1nnc2c(Nc3ccc(N(CC)CC)cc3C)nc3ccccc3n12	-1%	0%
Cc1cc(C(=O)COC(=O)Cc2n[nH]c(=O)c3ccccc23)c(C)n1-c1ccc2c(c1)OCO2	-2%	25µM*
CCOc1ccc(Br)cc1C1C(C(=O)OC)=C(C)NC2=C1C(=O)c1ccccc12 (stereo not given)	-3%	-2%
CC(=O)Oc1c2c(c(CC=C(C)C)c3c1C(=O)C1=CC4CC5C(C)(C)OC(C/C=C(\C)C(=O)O)(C4=O)[C@]15O3)OC(C)(CCC=C(C)C)C=C2 (stereo not given in full)	-13%	27%
O=C(Nc1nnc(N2CCCCCC2)s1)Nc1cc(F)ccc1F	-4%	-12%
CCCn1c(O)c(/C=C2\C=NN=C2c2ccccc2)sc1=S	-7%	5%
Cc1ccc2nc(N3CCN(c4cccc(Cl)c4)CC3)c(-n3nc(C)cc3C)nc2c1	-1%	1%
COC(=O)c1ccc2c(c1)c(I)c(-c1ccc(OC)cc1)n2C	3%	?
CCCSc1nc2c(c(=O)[nH]c(=O)n2C)n1Cc1ccc(C)cc1	0%	-23%
COc1ccccc1NC(=O)C1=C(C)Nc2c(C(=O)Nc3cccc(C)c3)cnn2C1c1ccccc1Cl (stereo not given)	-6%	25µM*
Nc1nc(Nc2ccccc2)nc2ccccc12	?	25µM*
OCCNc1nc(Nc2ccccc2)nc(Nc2ccccc2)n1	-6%	-10%
COC(=O)C(C)Sc1nnc2cc(C)c3cc(C)cc(C)c3n12 (stereo not given)	0%	1%
